{"source": "the supplement of paper PMC8728848", "binders": {"B1": {"name": "StcE (Escherichia coli), O82882.2 (protein)", "chain": "ADNNSAIYFNTSQPINDLQGSLAAEVKFAQSQILPAHPKEGDSQPHLTSLRKSLLLVRPVKADDKTPVQVEARDDNNKILGTLTLYPPSSLPDTIYHLDGVPEGGIDFTPHNGTKKIINTVAEVNKLSDASGSSIHSHLTNNALVEIHTANGRWVRDIYLPQGPDLEGKMVRFVSSAGYSSTVFYGDRKVTLSVGNTLLFKYVNGQWFRSGELENNRITYAQHIWSAELPAHWIVPGLNLVIKQGNLSGRLNDIKIGAPGELLLHTIDIGMLTTPRDRFDFAKDKEAHREYFQTIPVSRMIVNNYAPLHLKEVMLPTGELLTDMDPGNGGWHSGTMRQRIGKELVSHGIDNANYGLNSTAGLGENSHPYVVAQLAAHNSRGNYANGIQVHGGSGGGGIVTLDSTLGNEFSHEVGHNYGLGHYVDGFKGSVHRSAENNNSTWGWDGDKKRFIPNFYPSQTNEKSCLNNQCQEPFDGHKFGFDAMAGGSPFSAANRFTMYTPNSSAIIQRFFENKAVFDSRSSTGFSKWNADTQEMEPYEHTIDRAEQITASVNELSESKMAELMAEYAVVKVHMWNGNWTRNIYIPTASADNRGSILTINHEAGYNSYLFINGDEKVVSQGYKKSFVSDGQFWKERDVVDTREARKPEQFGVPVTTLVGYYDPEGTLSSYIYPAMYGAYGFTYSDDSQNLSDNDCQLQVDTKEGQLRFRLANHRANNTVMNKFHINVPTESQPTQATLVCNNKILDTKSLTPAPEGLTYTVNGQALPAKENEGCIVSVNSGKRYCLPVGQRSGYSLPDWIVGQEVYVDSGAKAKVLLSDWDNLSYNRIGEFVGNVNPADMKKVKAWNGQYLDFSKPRSMRVVYK"}}, "assay_in_all_cases": "glycan array binding signal (z-score within array); higher = stronger binding", "details_in_all_cases": "glycan notation: IUPAC condensed, linker removed", "key": {"[1]": {"biological_target": "Fuc(a1-2)Gal(b1-3)GalNAc(a1-3)[Fuc(a1-2)]Gal(b1-4)Glc", "outline": "(§1)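 Negative Z-scores can be read as non-binding. The Z-score is calculated within each array and then averaged across arrays of one protein sequence at different concentrations or buffers and across linkers. Arrays, 3228 in all, were curated from the Consortium for Functional Glycomics database and kept only where the protein sequence was available.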"}, "[2]": {"biological_target": "Fuc(a1-2)Gal(b1-3)GlcNAc(b1-3)Gal(b1-4)Glc", "outline": "as §1"}, "[3]": {"biological_target": "Fuc(a1-2)Gal(b1-3)[Fuc(a1-4)]GlcNAc(b1-3)[Fuc(a1-3)[Gal(b1-4)]GlcNAc(b1-6)]Gal(b1-4)Glc", "outline": "as §1"}, "[4]": {"biological_target": "Fuc(a1-2)Gal(b1-4)GlcNAc(b1-2)Man", "outline": "as §1"}, "[5]": {"biological_target": "Fuc(a1-2)Gal(b1-4)GlcNAc(b1-2)Man(a1-3)[Fuc(a1-2)Gal(b1-4)GlcNAc(b1-2)Man(a1-6)]Man(b1-4)GlcNAc(b1-4)[Fuc(a1-6)]GlcNAc", "outline": "as §1"}, "[6]": {"biological_target": "Fuc(a1-2)Gal(b1-4)GlcNAc(b1-3)[Fuc(a1-2)Gal(b1-4)GlcNAc(b1-6)]GalNAc", "outline": "as §1"}, "[7]": {"biological_target": "Fuc(a1-2)Gal(b1-4)[Fuc(a1-3)]GlcNAc(b1-3)Gal(b1-4)[Fuc(a1-3)]GlcNAc", "outline": "as §1"}, "[8]": {"biological_target": "Fuc(a1-2)Gal6S(b1-3)GlcNAc6S", "outline": "as §1"}, "[9]": {"biological_target": "Fuc(a1-2)[GalNAc(a1-3)]Gal(b1-3)GlcNAc(b1-2)Man(a1-3)[Fuc(a1-2)[GalNAc(a1-3)]Gal(b1-3)GlcNAc(b1-2)Man(a1-6)]Man(b1-4)GlcNAc(b1-4)[Fuc(a1-6)]GlcNAc", "outline": "as §1"}, "[10]": {"biological_target": "Fuc(a1-2)[GalNAc(a1-3)]Gal(b1-3)GlcNAc(b1-3)GalNAc", "outline": "as §1"}, "[11]": {"biological_target": "Fuc(a1-2)[GalNAc(a1-3)]Gal(b1-4)GlcNAc(b1-2)Man(a1-3)[Fuc(a1-2)[GalNAc(a1-3)]Gal(b1-4)GlcNAc(b1-2)Man(a1-6)]Man(b1-4)GlcNAc(b1-4)[Fuc(a1-6)]GlcNAc", "outline": "as §1"}, "[12]": {"biological_target": "Fuc(a1-3)[Gal(b1-4)]GlcNAc(b1-2)Man(a1-3)[Fuc(a1-3)[Gal(b1-4)]GlcNAc(b1-2)Man(a1-6)]Man(b1-4)GlcNAc(b1-4)[Fuc(a1-6)]GlcNAc", "outline": "as §1"}, "[13]": {"biological_target": "Fuc(a1-3)[GalNAc3S(b1-4)]GlcNAc", "outline": "as §1"}, "[14]": {"biological_target": "Gal(a1-3)Gal(b1-3)[Fuc(a1-4)]GlcNAc(b1-2)Man(a1-3)[Gal(a1-3)Gal(b1-3)[Fuc(a1-4)]GlcNAc(b1-2)Man(a1-6)]Man(b1-4)GlcNAc(b1-4)GlcNAc", "outline": "as §1"}, "Gal(a1-3)Gal(b1-4)Glc": {"biological_target": "Gal(a1-3)Gal(b1-4)Glc", "outline": "as §1"}, "[15]": {"biological_target": "Gal(a1-3)Gal(b1-4)[Fuc(a1-3)]GlcNAc", "outline": "as §1"}, "Gal(a1-4)Gal(b1-4)GlcNAc": {"biological_target": "Gal(a1-4)Gal(b1-4)GlcNAc", "outline": "as §1"}, "Gal(b1-2)Gal": {"biological_target": "Gal(b1-2)Gal", "outline": "as §1"}, "[16]": {"biological_target": "Gal(b1-3)GalNAc(a1-3)[Fuc(a1-2)]Gal(b1-4)GlcNAc", "outline": "as §1"}, "[17]": {"biological_target": "Gal(b1-3)GlcNAc(a1-3)Gal(b1-4)GlcNAc", "outline": "as §1"}, "[18]": {"biological_target": "Gal(b1-3)GlcNAc(b1-3)Gal(b1-3)GlcNAc", "outline": "as §1"}, "[19]": {"biological_target": "Gal(b1-3)[Fuc(a1-4)]GlcNAc(b1-2)Man(a1-3)[Gal(b1-3)[Fuc(a1-4)]GlcNAc(b1-2)Man(a1-6)]Man(b1-4)GlcNAc(b1-4)[Fuc(a1-6)]GlcNAc", "outline": "as §1"}, "Gal(b1-4)GlcNAc(b1-2)Man": {"biological_target": "Gal(b1-4)GlcNAc(b1-2)Man", "outline": "as §1"}, "Gal3S6S(b1-4)GlcNAc": {"biological_target": "Gal3S6S(b1-4)GlcNAc", "outline": "as §1"}, "Gal6S(b1-4)Glc": {"biological_target": "Gal6S(b1-4)Glc", "outline": "as §1"}, "[20]": {"biological_target": "GlcNAc(a1-4)Gal(b1-4)GlcNAc(b1-3)Gal(b1-4)[Fuc(a1-3)]GlcNAc(b1-3)Gal(b1-4)[Fuc(a1-3)]GlcNAc", "outline": "as §1"}, "[21]": {"biological_target": "GlcNAc(b1-2)Man(a1-3)[GlcNAc(b1-4)][GlcNAc(b1-2)Man(a1-6)]Man(b1-4)GlcNAc(b1-4)GlcNAc", "outline": "as §1"}, "GlcNAc(b1-3)Gal": {"biological_target": "GlcNAc(b1-3)Gal", "outline": "as §1"}, "[22]": {"biological_target": "Kdn(a2-3)Gal(b1-4)[Fuc(a1-3)]GlcNAc", "outline": "as §1"}, "[23]": {"biological_target": "Man(a1-2)Man(a1-2)Man(a1-3)Man", "outline": "as §1"}}, "note": "The sample as a whole holds a higher share of the strongest signals than the screen did."}
{"binder": "B1", "values": [{"measurement": "glycan array binding signal (z-score)", "setting": "[1]", "result": -0.142}, {"measurement": "glycan array binding signal (z-score)", "setting": "[2]", "result": -0.144}, {"measurement": "glycan array binding signal (z-score)", "setting": "[3]", "result": -0.147}, {"measurement": "glycan array binding signal (z-score)", "setting": "[4]", "result": -0.132}, {"measurement": "glycan array binding signal (z-score)", "setting": "[5]", "result": 1.14}, {"measurement": "glycan array binding signal (z-score)", "setting": "[6]", "result": 2.85}, {"measurement": "glycan array binding signal (z-score)", "setting": "[7]", "result": -0.122}, {"measurement": "glycan array binding signal (z-score)", "setting": "[8]", "result": 5.23}, {"measurement": "glycan array binding signal (z-score)", "setting": "[9]", "result": 0.015}, {"measurement": "glycan array binding signal (z-score)", "setting": "[10]", "result": -0.096}, {"measurement": "glycan array binding signal (z-score)", "setting": "[11]", "result": -0.164}, {"measurement": "glycan array binding signal (z-score)", "setting": "[12]", "result": -0.117}, {"measurement": "glycan array binding signal (z-score)", "setting": "[13]", "result": -0.164}, {"measurement": "glycan array binding signal (z-score)", "setting": "[14]", "result": 4.13}, {"measurement": "glycan array binding signal (z-score)", "setting": "Gal(a1-3)Gal(b1-4)Glc", "result": -0.25}, {"measurement": "glycan array binding signal (z-score)", "setting": "[15]", "result": 0.116}, {"measurement": "glycan array binding signal (z-score)", "setting": "Gal(a1-4)Gal(b1-4)GlcNAc", "result": -0.215}, {"measurement": "glycan array binding signal (z-score)", "setting": "Gal(b1-2)Gal", "result": 0.601}, {"measurement": "glycan array binding signal (z-score)", "setting": "[16]", "result": -0.17}, {"measurement": "glycan array binding signal (z-score)", "setting": "[17]", "result": -0.109}, {"measurement": "glycan array binding signal (z-score)", "setting": "[18]", "result": -0.142}, {"measurement": "glycan array binding signal (z-score)", "setting": "[19]", "result": 4.66}, {"measurement": "glycan array binding signal (z-score)", "setting": "Gal(b1-4)GlcNAc(b1-2)Man", "result": -0.167}, {"measurement": "glycan array binding signal (z-score)", "setting": "Gal3S6S(b1-4)GlcNAc", "result": -0.175}, {"measurement": "glycan array binding signal (z-score)", "setting": "Gal6S(b1-4)Glc", "result": 0.013}, {"measurement": "glycan array binding signal (z-score)", "setting": "[20]", "result": 3.96}, {"measurement": "glycan array binding signal (z-score)", "setting": "[21]", "result": -0.167}, {"measurement": "glycan array binding signal (z-score)", "setting": "GlcNAc(b1-3)Gal", "result": 0.13}, {"measurement": "glycan array binding signal (z-score)", "setting": "[22]", "result": -0.152}, {"measurement": "glycan array binding signal (z-score)", "setting": "[23]", "result": -0.442}]}
